Screens as filed in PubChem.
Dicer processing = inhibitors of human Dicer processing of pre-microRNA; cat-ELCCA pre-miR-21 Dicer processing, chemiluminescence; stronger effect = higher value; z-score at 25 µM; 47,000 compounds, 6% hits; AID 1347074; in the data active = z-score above about 3, passing the limit was not always enough;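 also: plate controls were vehicle for no effect and no enzyme for full effect; higher signal means more uncleaved substrate so more Dicer inhibition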
* hit, by the source's call. This is one part of a sample in which hits are shown more often than they occur.

SMILES | Dicer processing
O=C(CSc1n[nH]c(=O)n1C1CC1)c1cc(-c2ccccc2)no1 | -1.1
COc1ccc(C2Nc3ccccc3-c3nnc(SC)nc3O2)cc1 (configuration not stated) | 1.5
Cc1ccc(C2C3=C(CC(C)(C)CC3=O)Nc3ncnn32)cc1 (configuration not stated) | 1.1
CN(C)CCN1C(=O)C(=O)/C(=C(/O)c2ccccc2)C1c1ccc(Br)cc1 (configuration not stated) | 0.89
CCOC(=O)C1=C(C)NC2=C(C(=O)c3ccccc32)C1c1cc(Br)c(OC)c(OCC)c1 (configuration not stated) | -0.22
O=C(COC(=O)c1cccc2cccc(Sc3ccccc3)c12)c1ccc(Br)cc1 | -0.55
CC(C)CCOC(=O)C1(C(=O)OCCC(C)C)CC2(COC(c3ccccc3)OC2)C1 | -0.56
Cc1csc2sc(-c3ccnc(SCC(=O)Nc4ccc(Cl)cc4Cl)n3)c(C)c12 | -0.26
CN(C)c1cccc(N(C)C)c1CNC(=O)Nc1ccccc1 | 1.8
COC(=O)CSC1=C(C#N)C(=O)NC(c2ccc(OC)c(OC)c2)S1 (configuration not stated) | 1.3
Cc1cc(N(Cc2ccc(Cl)cc2)C(=O)c2ccc(Cl)cc2)no1 | -0.61
CN(C)/C=C1\CSc2ccc(Cl)cc2C1=O | -0.06
Cc1ccc(OC2=NS(=O)(=O)c3ccccc32)cc1 | 0.25
Clc1ccc(-c2noc(CSc3nc4ccccc4[nH]3)n2)cc1 | 1
Cc1nn(-c2ccc(N3CCNCC3)nn2)c(=O)c2ccccc12 | -1.1
FC(F)(F)Oc1ccccc1NCn1nnc2ccccc21 | 3.6*
Cc1ccc(S(=O)(=O)N2CCN(Cc3ccc4c(c3)OCO4)CC2)cc1 | 7.4*
CCOC(=O)CSc1n[nH]c(-c2ccncc2)n1 | 2
Cc1ccc2nc(-c3cc4ccccc4o3)oc(=O)c2c1 | -0.92
Clc1ccc(-c2nc3cc(NCc4cccs4)ccc3o2)cc1 | -0.22
CN(NC1OC(=O)c2ccccc21)c1ncc(Cl)cc1C(F)(F)F (configuration not stated) | 0.04
COC(=O)C1=C(C(=O)c2ccccc2)C(c2ccccc2OC)n2nnnc2N1 (configuration not stated) | 0.01
COc1ccc(OC)c(NS(=O)(=O)c2ccc(Br)cc2)c1 | 6.1
CSc1nc(-c2ccco2)nn1C(=O)c1ccccc1 | 3.4*
Cc1cc(C)nc(Nc2ncc(O)n2-c2ccc(C)c(C)c2)n1 | 3.6*
SMILES | Dicer processing
O=C1C(c2cc(Cl)cc(Cl)c2)=C(O)c2ccccc21 | -0.75
Cn1c(=O)[nH]c(=O)c2c1nc(NCc1ccco1)n2CC(O)COc1ccccc1 (configuration not stated) | -1.6
CN(C)/C=C(\C(=O)c1cc(F)cc(F)c1)c1nnnn1-c1ccccc1 | -3.2
CS(=O)(=O)c1sc(C#N)c2c1C(=O)CC(c1ccccc1)C2 (configuration not stated) | 5.7*
FC(F)(F)c1ccc2cccc(C(F)(F)F)c2n1 | 0.08
O=C(CCC(=O)c1ccc2c(c1)OCCO2)OCC(=O)c1ccc(F)cc1 | -0.17
Cc1ccc(S(=O)(=O)NC2=NCN(Cc3ccccc3)CN2)cc1 | 4.6*
Cc1ccc(C2Nn3c(C)nnc3SC2C(=O)NCC2CCCO2)cc1 (configuration not stated) | -0.76
CN(C1CCCCC1)S(=O)(=O)c1ccc(CNC(=O)c2ccccc2)s1 | -3.1
Cc1cc(=O)[nH]c(SCc2cccc(Oc3ccccc3)c2)n1 | -0.26
CS(=O)(=N/C=C(\C#N)C(=O)c1ccc(Cl)cc1)c1ccc(OC(=O)c2ccc(Cl)cc2)cc1 (configuration not stated) | -1.1
C=CCN1Cc2ccc(C(=O)O)cc2C1 | 3.2*
CC1(C)CC(=O)c2sc(NC(=O)CSc3nc(-c4ccccc4)c(C#N)c(=O)[nH]3)nc2C1 | 4.1*
Cc1ccccc1OC1CCS(=O)(=O)C1 (configuration not stated) | 1
COC(=O)C1=C(C)N=C2SCCC(=O)N2C1c1cccc(Cl)c1 (configuration not stated) | -0.77
O=C(Nc1nc(-c2ccc(F)c(F)c2)cs1)c1cccs1 | 3
S=c1[nH]nc(-c2ccccc2Cl)n1C1CCCCC1 | 0.48
Cc1ccc(-n2cc(-c3cccs3)nc2SCc2n[nH]c(=S)n2Cc2ccccc2)cc1 | 5.8*
Cc1[nH]nc(Nc2ccc(C(C)C)cc2)c1[N+](=O)[O-] | 0.47
Nc1ccc2oc(-c3ccc(-c4nc5cc(N)ccc5o4)cc3)nc2c1 | 1.1
CC(C)(C)NC(=O)c1nn2c(c1Cl)NC(c1ccccc1)CC2C(F)(F)F (configuration not stated) | -1.9
Nc1ccc(-c2nc3ccccc3[nH]2)cc1 | -0.71
CC1=C(C(=O)OC2CCCC2)C(c2ccccc2C)C2=C(CC(C)(C)CC2=O)N1 (configuration not stated) | -0.83
CN(C)c1scc(-c2ccc(Cl)cc2)c1C#N | -1.1
Cc1nnc2c3c4c(sc3ncn12)CC(C)CC4 (configuration not stated) | 0.82
SMILES | Dicer processing
O=C(NNC(=S)NCCc1ccccc1)c1ccncc1 | -0.08
CC1=C(C(=O)OC(C)C)C(c2sccc2C)n2c(nc3ccccc32)N1 (configuration not stated) | 3.5*
CC(C1CC1)N(C(=O)c1ccccc1Cl)c1ccccc1 (configuration not stated) | -2.2
N#CC1=C2N=C(N)c3ccccc3N2C2=C(C(=O)CC(c3ccccc3)C2)C1c1ccc2c(c1)OCO2 (configuration not stated) | 3.4*
CCOC(=O)c1c[nH]c2cc(F)c(F)cc2c1=O | 1.1
O=c1[nH]c(CN2CCOCC2)nc2ccccc12 | 6.9*
CSc1nc(N/C=C2/C(=O)c3ccccc3N(C)S2(=O)=O)nc(N(C)C)n1 | -1.7
Cc1oc2ccc(OC(=O)N3CCOCC3)cc2c1C(=O)OC(C)C | -0.19
O=C(Nc1ccc(F)cc1)Nc1nc2ccccc2s1 | 0.83
N#Cc1cc(NC(=O)c2ccc(F)cc2)c(=O)n2c1sc1ccccc12 | 0.63
O=C(O)Cc1nc2ccc(Cl)cc2[nH]1 | -0.26
CN1C(=O)C(O)(CC(=O)c2ccccc2O)c2ccccc21 (configuration not stated) | -2.6
CCNC(=O)N(C)c1nncnc1C(=O)NC | 4.5*
CC(=O)/C(N=Nc1ccc2c(c1)OCO2)=C(\C)O | 1.3
O=c1cc(O)c2c(n1-c1ccccc1)CCCCC2 | -0.93
Cc1cn2c(nc1=O)OC1[C@@H](O)[C@@H](CO)O[C@H]12 (some centres not stated) | -0.45
Cc1ccc(NS(=O)(=O)c2sc3ccc(Cl)cc3c2C)cc1 | 1.4
CN1C2C=C(N(CCc3ccccc3)C(=O)c3ccccc3)CC1CC2 (configuration not stated) | 3.1*
COc1ccccc1C1Oc2ccccc2C2CC(c3cccnc3)=NN21 (configuration not stated) | 2.4
COc1ccc2c(c1)C(C)CC(C)(C)N2C(=O)CSc1ncccn1 (configuration not stated) | 4.2*
O=C(C1=C(O)C(=O)N(CCN2CCOCC2)C1c1ccncc1)c1cccs1 (configuration not stated) | -2.3
O=C(Nc1nnc(C2CC2)s1)Nc1cccc2ccccc12 | 1.1
CC1CCc2c(sc3nnn(CC(=O)OCc4ccccc4)c(=O)c23)C1 (configuration not stated) | 0.76
CCCCCN1C(C(=O)c2ccccc2)=C(NC(=O)C(C)(C)C)c2ccccc2S1(=O)=O | -0.85
CCOC(=O)Cc1[nH]nc2c1C(c1ccc(F)c(Oc3ccccc3)c1)C(C#N)=C(N)O2 (configuration not stated) | -1.9
SMILES | Dicer processing
O=C(CSc1ncccn1)c1ccc(O)c(O)c1 | 4.2*
CCOc1cc(C2Nc3ccccc3NC3=C2C(=O)CC(c2ccccc2)C3)cc(Cl)c1O (configuration not stated) | 1.1
COC(=O)C1=NNC2C(=O)N(c3ccccc3C)C(=O)C12 (configuration not stated) | 0.95
CCOc1cc(CO)ccc1OCc1ccc(C(=O)O)cc1 | 0.14
CN(n1cnc2ccccc2c1=O)S(C)(=O)=O | 3*
CN1CCN(C(c2cccs2)N2CCN(C)CC2)CC1 | 4.6*
CCCCc1c(C)c(C#N)c2nc3ccccc3n2c1N1CCN(CCO)CC1 | 2.5
COCCCNC(=S)N/N=C/c1cccc(OC)c1O | 4.2*
O=C(c1cc2n(n1)C(C(F)(F)F)CC(c1ccc(Cl)cc1)N2)N1CCCCC1 (configuration not stated) | 1.8
Cc1onc(-c2c(Cl)cccc2Cl)c1NC(=O)NC(=O)c1c(Cl)cccc1Cl | 0.74
COC(=O)CSCC1=CS(=O)(=O)c2ccc(Cl)cc21 | -0.82
CCN(CC)c1ccc(C2Nc3c(C)cccc3-c3cc(C)nn32)c(O)c1 (configuration not stated) | 0.45
CSc1cccc(NC(=S)/N=C/N(C)C)c1 | 1.2
OCCN(CCO)c1cccc(Cl)c1 | 0.56
